# Results as given in PubChem BioAssay AID1159580 (chemical genetic matrix, 2015).
# Several values for one entry are separate records, joined by “and”; a condition that tells them apart may be missing. Identical values can stand only once. Screen size: about 5,500 compounds; about 2,000 (36%) were called active. About 18% were inconclusive and are not listed. Some of the results follow. Values without a mark were called inactive. Cut-off read from the data, not from the text of the source: active = normalized growth mostly below about 0.91 (no sharp cut-off); inconclusive = no clear call, values can overlap the other calls; inactive = mostly above about 0.92.
# Experiment: chemical genetic growth profiling, strain panel (AID 1159580);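 note: tested at 20 µM; growth read once vehicle control cultures reached saturation at 30 °C; 1 = growth at the plate median or of vehicle wells; lower values mean less growth of the strain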
# Conditions: growth OD
structure (smiles),measurement,setting,value
O=c1[nH]cc(F)c(=O)[nH]1,normalized growth,"S. cerevisiae deletion strains, locus YKL009W, strain mrt4, hits give low values",0.862 (active)
same,normalized growth,"S. cerevisiae deletion strains, locus YKL068W, hits give low values",0.995
same,normalized growth,"S. cerevisiae deletion strains, locus YKL085W, strain MDH1 (second series), hits give low values",0.965
same,normalized growth,"S. cerevisiae deletion strains, locus YKL085W, strain MDH1, hits give low values",0.965
same,normalized growth,"S. cerevisiae deletion strains, locus YKL160W, strain elf1, hits give low values",0.671 (active)
same,normalized growth,"S. cerevisiae deletion strains, locus YKL190W, strain CNB1, hits give low values",0.858 (active)
same,normalized growth,"S. cerevisiae deletion strains, locus YKR001C, strain vps1, hits give low values",0.471 (active)
same,normalized growth,"S. cerevisiae deletion strains, locus YKR026C, strain gcn3, hits give low values",0.83 (active)
same,normalized growth,"S. cerevisiae deletion strains, locus YKR091W, strain srl3, hits give low values",1.01
same,normalized growth,"S. cerevisiae deletion strains, locus YLL001W, strain dnm1, hits give low values",0.456 (active)
same,normalized growth,"S. cerevisiae deletion strains, locus YLL026W, hits give low values",0.588 (active)
same,normalized growth,"S. cerevisiae deletion strains, locus YLL041C, strain sdh2, hits give low values",0.849 (active)
same,normalized growth,"S. cerevisiae deletion strains, locus YLR027C, strain aat2, hits give low values",0.537 (active)
same,normalized growth,"S. cerevisiae deletion strains, locus YLR039C, strain RIC1, hits give low values",0.601 (active)
same,normalized growth,"S. cerevisiae deletion strains, locus YLR058C, strain SHM2, hits give low values",0.746 (active)
same,normalized growth,"S. cerevisiae deletion strains, locus YLR102C, strain apc9, hits give low values",0.943
same,normalized growth,"S. cerevisiae deletion strains, locus YLR113W, strain HOG1, hits give low values",0.772 (active)
same,normalized growth,"S. cerevisiae deletion strains, locus YLR221C, strain rsa3, hits give low values",0.411 (active)
same,normalized growth,"S. cerevisiae deletion strains, locus YLR258W, strain gsy2, hits give low values",0.542 (active)
same,normalized growth,"S. cerevisiae deletion strains, locus YLR262C, strain YPT6 (second series), hits give low values",0.63 (active)
same,normalized growth,"S. cerevisiae deletion strains, locus YLR262C, strain YPT6, hits give low values",0.647
same,normalized growth,"S. cerevisiae deletion strains, locus YLR268W, strain sec22, hits give low values",0.726 (active)
same,normalized growth,"S. cerevisiae deletion strains, locus YLR320W, strain mms22, hits give low values",0.509 (active)
same,normalized growth,"S. cerevisiae deletion strains, locus YLR330W, strain CHS5, hits give low values",0.966
same,normalized growth,"S. cerevisiae deletion strains, locus YLR342W, strain FKS1 (second series), hits give low values",0.743 (active)
same,normalized growth,"S. cerevisiae deletion strains, locus YLR342W, strain FKS1, hits give low values",0.807 (active)
same,normalized growth,"S. cerevisiae deletion strains, locus YLR357W, strain rsc2, hits give low values",0.775 (active)
same,normalized growth,"S. cerevisiae deletion strains, locus YLR370C, strain arc18, hits give low values",0.562 (active)
same,normalized growth,"S. cerevisiae deletion strains, locus YLR371W, strain rom2, hits give low values",0.867 (active)
same,normalized growth,"S. cerevisiae deletion strains, locus YLR384C, strain iki3, hits give low values",0.809 (active)
same,normalized growth,"S. cerevisiae deletion strains, locus YLR418C, strain cdc73, hits give low values",0.819 (active)
same,normalized growth,"S. cerevisiae deletion strains, locus YML016C, strain PPZ1, hits give low values",0.864 (active)
same,normalized growth,"S. cerevisiae deletion strains, locus YML032C, strain rad52, hits give low values",0.642 (active)
same,normalized growth,"S. cerevisiae deletion strains, locus YML120C, strain ndi1, hits give low values",0.464 (active)
same,normalized growth,"S. cerevisiae deletion strains, locus YML124C, strain tub3, hits give low values",0.914 (active)
same,normalized growth,"S. cerevisiae deletion strains, locus YMR058W, strain fet3, hits give low values",0.562 (active)
same,normalized growth,"S. cerevisiae deletion strains, locus YMR078C, strain ctf18, hits give low values",0.994
same,normalized growth,"S. cerevisiae deletion strains, locus YMR125W, strain sto1, hits give low values",1.12 [resistant] (active)
same,normalized growth,"S. cerevisiae deletion strains, locus YMR129W, hits give low values",0.701 (active)
same,normalized growth,"S. cerevisiae deletion strains, locus YMR205C, strain PFK2, hits give low values",0.919
same,normalized growth,"S. cerevisiae deletion strains, locus YMR223W, strain ubp8, hits give low values",0.613 (active)
same,normalized growth,"S. cerevisiae deletion strains, locus YMR231W, strain pep5, hits give low values",0.793 (active)
same,normalized growth,"S. cerevisiae deletion strains, locus YMR263W, strain SAP30, hits give low values",0.957 and 1.01
same,normalized growth,"S. cerevisiae deletion strains, locus YMR307W, strain GAS1, hits give low values",0.901 and 0.99
same,normalized growth,"S. cerevisiae deletion strains, locus YNL067W, strain RPL9B, hits give low values",0.84 (active)
same,normalized growth,"S. cerevisiae deletion strains, locus YNL071W, strain lat1, hits give low values",0.698 (active)
same,normalized growth,"S. cerevisiae deletion strains, locus YNL128W, strain TEP1, hits give low values",0.784 (active)
same,normalized growth,"S. cerevisiae deletion strains, locus YNL175C, strain NOP13, hits give low values",1.03
same,normalized growth,"S. cerevisiae deletion strains, locus YNL183C, strain NPR1, hits give low values",0.611 (active)
same,normalized growth,"S. cerevisiae deletion strains, locus YNL197C, strain WHI3, hits give low values",1.01
same,normalized growth,"S. cerevisiae deletion strains, locus YNL209W, strain ssb2, hits give low values",0.647 (active)
same,normalized growth,"S. cerevisiae deletion strains, locus YNL224C, strain SQS1, hits give low values",0.929
same,normalized growth,"S. cerevisiae deletion strains, locus YNL233W, strain BNI4, hits give low values",0.843 (active)
same,normalized growth,"S. cerevisiae deletion strains, locus YNL248C, strain rpa49, hits give low values",0.346 (active)
same,normalized growth,"S. cerevisiae deletion strains, locus YNL250W, strain rad50, hits give low values",0.848 (active)
same,normalized growth,"S. cerevisiae deletion strains, locus YNL271C, strain bni1, hits give low values",0.811 (active)
same,normalized growth,"S. cerevisiae deletion strains, locus YNL298W, strain CLA4, hits give low values",0.905 (active)
same,normalized growth,"S. cerevisiae deletion strains, locus YNL307C, strain MCK1, hits give low values",0.756 (active)
same,normalized growth,"S. cerevisiae deletion strains, locus YNL322C, strain KRE1 (second series), hits give low values",0.65 (active)
same,normalized growth,"S. cerevisiae deletion strains, locus YNR049C, strain mso1, hits give low values",0.647 (active)
same,normalized growth,"S. cerevisiae deletion strains, locus YNR052C, strain pop2, hits give low values",0.909 (active)
same,normalized growth,"S. cerevisiae deletion strains, locus YOL012C, strain htz1",2.56 [resistant] (active)
same,normalized growth,"S. cerevisiae deletion strains, locus YOL147C, strain pex11, hits give low values",0.796 (active)
same,normalized growth,"S. cerevisiae deletion strains, locus YOR001W, strain rrp6, hits give low values",0.193 (active)
same,normalized growth,"S. cerevisiae deletion strains, locus YOR061W, strain CKA2, hits give low values",0.947
same,normalized growth,"S. cerevisiae deletion strains, locus YOR069W, strain VPS5, hits give low values",0.858 (active)
same,normalized growth,"S. cerevisiae deletion strains, locus YOR070C, strain gyp1, hits give low values",0.622 (active)
same,normalized growth,"S. cerevisiae deletion strains, locus YOR080W, strain dia2, hits give low values",0.809 (active)
same,normalized growth,"S. cerevisiae deletion strains, locus YOR083W, strain WHI5 (second series), hits give low values",1.03
same,normalized growth,"S. cerevisiae deletion strains, locus YOR083W, strain WHI5, hits give low values",0.686 (active)
same,normalized growth,"S. cerevisiae deletion strains, locus YOR106W, strain vam3, hits give low values",0.394 (active)
same,normalized growth,"S. cerevisiae deletion strains, locus YOR136W, strain idh2, hits give low values",0.902 (active)
same,normalized growth,"S. cerevisiae deletion strains, locus YOR144C, strain elg1, hits give low values",0.999
same,normalized growth,"S. cerevisiae deletion strains, locus YOR184W, strain ser1, hits give low values",0.561 (active)
same,normalized growth,"S. cerevisiae deletion strains, locus YOR231W, strain MKK1, hits give low values",0.549 (active)
same,normalized growth,"S. cerevisiae deletion strains, locus YOR265W, strain rbl2, hits give low values",0.654 (active)
same,normalized growth,"S. cerevisiae deletion strains, locus YOR270C, strain vph1, hits give low values",0.397 (active)
same,normalized growth,"S. cerevisiae deletion strains, locus YOR290C, strain snf2, hits give low values",0.415 (active)
same,normalized growth,"S. cerevisiae deletion strains, locus YOR316C, strain cot1, hits give low values",0.958
same,normalized growth,"S. cerevisiae deletion strains, locus YPL051W, strain arl3, hits give low values",0.598 (active)
same,normalized growth,"S. cerevisiae deletion strains, locus YPL055C, strain LGE1, hits give low values",0.955
same,normalized growth,"S. cerevisiae deletion strains, locus YPL078C, strain atp4, hits give low values",0.482 (active)
same,normalized growth,"S. cerevisiae deletion strains, locus YPL106C, strain sse1, hits give low values",0.709 (active)
same,normalized growth,"S. cerevisiae deletion strains, locus YPL240C, strain hsp82, hits give low values",0.671 (active)
same,normalized growth,"S. cerevisiae deletion strains, locus YPL241C, strain CIN2, hits give low values",1.03
same,normalized growth,"S. cerevisiae deletion strains, locus YPL256C, strain CLN2, hits give low values",0.714 (active)
same,normalized growth,"S. cerevisiae deletion strains, locus YPR119W, strain clb2, hits give low values",1.03
same,normalized growth,"S. cerevisiae deletion strains, locus YPR141C, strain kar3, hits give low values",1.03
same,normalized growth,"S. cerevisiae deletion strains, locus YPR163C, strain tif3, hits give low values",0.981
same,normalized growth,"S. cerevisiae deletion strains, locus YPR167C, strain met16, hits give low values",0.831 (active)
same,normalized growth,"S. cerevisiae deletion strains, strain wtn01, hits give low values",0.635 (active)
same,normalized growth,"S. cerevisiae strains, strain wild type, hits give low values",0.776 (active)
